Compounds without any hit were thinned out: in the full panel of roughly 83,000, 20% have a hit.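 Single-concentration screen, 48 h exposure, 96-well plates. Endpoint: percent growth. Below 10 = active.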 Unmarked numbers belong to inactive results. Activity calls are given as the source filed them.

Some test systems named below: NCI-H23 lung; NCI-H226 lung; NCI-H322M lung; HOP-62 NSCLC; NCI-H460 lung; NCI-H522 lung; 786-0 renal; COLO 205 colon; DU-145 prostate; A549/ATCC NSCLC.
What all share (experiment): NCI-60 one-dose screen, 48 h (100 = growth as untreated, 0 = no growth, -100 = all killed)
Common to all, as to conditions: 10 µM unless noted

With `C[C@]12C[C@H](O)[C@H]3[C@@H](CCC4=CC(=O)CC[C@@]43C)[C@@H]1CC[C@@H]2C(=O)CO`, the growth in the test on NCI-H23 lung was 11%; in the test on NCI-H226 lung it was 79.5%; in the test on NCI-H322M lung, 105%; in the test on HOP-62 NSCLC, 102%; in the test on NCI-H460 lung it was 103%; in the test on NCI-H522 lung, 16%. The growth was 101% in the test with 786-0 renal, 96% in the test with COLO 205 colon and 108% in the test on DU-145 prostate.

In the case of `O=C(C(=O)N1CCCCC1)c1ccc(OC2OC(CO)C(O)C(O)C2O)cc1` (stereo not given), the growth in the test on NCI-H23 lung was 101%; with NCI-H226 lung, 102%; with NCI-H322M lung, 116%; in the test on HOP-62 NSCLC it was 104%; in the test on NCI-H460 lung, 114%; in the test on NCI-H522 lung, 85.3%. The growth in the test on A549/ATCC NSCLC is 101%; in the test with 786-0 renal, 106%; with DU-145 prostate, 115%.

For `CN(C)c1ccc(/C=C\c2ccnc3ccccc23)cc1`, the growth with NCI-H23 lung was 13.1%; in the test with NCI-H226 lung it was 39%; in the test on NCI-H322M lung, 90.6%; with HOP-62 NSCLC, 82%; with NCI-H460 lung, 86.9%; with NCI-H522 lung, -7.89% (active). Also, the growth is 65.1% with 786-0 renal, 81.2% with COLO 205 colon and 85.1% in the test with DU-145 prostate.

Take `N#Cc1c(N2CCOCC2)nc2sc3cc(Cl)ccc3n2c1=N`: the growth is 88.2% with NCI-H23 lung; 88.3% with NCI-H226 lung; 117% with NCI-H322M lung; 90.2% with HOP-62 NSCLC; 91.4% with NCI-H460 lung; 93.7% in the test with NCI-H522 lung. Further, the growth in the test on A549/ATCC NSCLC is 102%; in the test on 786-0 renal, 95.3%; in the test with DU-145 prostate it was 110%.

As for `CCOC(=O)C(C(C)=O)c1nc2sc3cc(Cl)ccc3n2c(=N)c1C#N` (stereo not given), the growth with NCI-H23 lung was 78.2%; in the test with NCI-H226 lung, 43%; with NCI-H322M lung, 105%; in the test with HOP-62 NSCLC, 102%; in the test on NCI-H460 lung, 96.1%; with NCI-H522 lung, 95.2%. Moreover, the figures for the growth in the test with A549/ATCC NSCLC, with 786-0 renal and in the test on DU-145 prostate were 90.7%, 84.5% and 109%, respectively.

Regarding `N#CCNc1ccccc1N`, the growth with NCI-H23 lung was 86.6%; with NCI-H226 lung, 101%; with NCI-H322M lung it was 82%; in the test on HOP-62 NSCLC, 85.2%; with NCI-H460 lung, 101%; in the test on NCI-H522 lung, 65.4%. The growth is 92.2% in the test with A549/ATCC NSCLC, 99% in the test on 786-0 renal and 106% in the test on DU-145 prostate.

For the molecule `CCCC[N+](CCCC)=c1ccc2nc3c(C)cc(N(CC)CC)cc3sc-2c1`, the growth in the test on NCI-H23 lung was -36.2% (active); with NCI-H226 lung it was 18.4%; in the test on NCI-H322M lung it was 27.6%; in the test on HOP-62 NSCLC it was -23.4% (active); with NCI-H460 lung, 2.83% (active); with NCI-H522 lung it was -17.1% (active). Moreover, the growth is 16.7% with A549/ATCC NSCLC, -41.1% (active) in the test with COLO 205 colon and 13.7% in the test on DU-145 prostate.

As for `N#CCCCCCn1c2ccccc2c2c3c(c4c5ccccc5[nH]c4c21)C(=O)N(O)C3=O`, the growth is -5.54% (active) in the test on NCI-H23 lung; 43.3% with NCI-H226 lung; 19.9% in the test on NCI-H322M lung; 18.4% in the test on HOP-62 NSCLC; -7.73% (active) in the test on NCI-H460 lung; -53.9% (active) in the test on NCI-H522 lung. In addition, the growth in the test on A549/ATCC NSCLC was 25%; in the test on DU-145 prostate it was 18.5%.

On to `Cc1ccc(C(O)C2=CC(=O)c3ccccc3C2=O)cc1` (stereo not given), for which the growth in the test with NCI-H23 lung was 89.2%; in the test on NCI-H226 lung, 94.9%; in the test on NCI-H322M lung, 99.3%; with HOP-62 NSCLC, 104%; in the test with NCI-H460 lung it was 98.4%; in the test on NCI-H522 lung it was 95.7%. Further, the growth is 102% in the test on A549/ATCC NSCLC, 110% in the test with 786-0 renal and 111% with DU-145 prostate.

`Cc1c(C(N)=O)sc2nc(SCC(=O)Nc3ccc(Cl)cc3)n(-c3ccccc3)c(=O)c12`: the growth in the test with NCI-H23 lung was 106%; in the test with NCI-H226 lung, 108%; with NCI-H322M lung it was 105%; in the test on HOP-62 NSCLC it was 109%; with NCI-H460 lung it was 106%; with NCI-H522 lung, 89.2%. Moreover, the growth in the test with A549/ATCC NSCLC was 116%; in the test on 786-0 renal, 104%; with DU-145 prostate, 120%.

Turning to `CN(CC(=O)Nc1nc2ccccc2[nH]1)S(=O)(=O)c1ccc(Cl)cc1`, the growth with NCI-H23 lung was 126%; in the test with NCI-H226 lung, 81.7%; in the test on NCI-H322M lung it was 98.3%; in the test with HOP-62 NSCLC, 69.4%; with NCI-H460 lung, 45.3%; with NCI-H522 lung, 80.6%. The growth with A549/ATCC NSCLC was 111%; in the test on 786-0 renal, 91.9%; with DU-145 prostate, 89.9%.

Take `CN1CCN(Cc2ccc(NC(=O)c3[nH]ncc3Nc3ccnc4ccnn34)cc2)CC1`: the growth with NCI-H23 lung is 62.3%; in the test with NCI-H226 lung, 65.7%; in the test on NCI-H322M lung, 79.6%; with HOP-62 NSCLC, 93.5%; in the test with NCI-H460 lung, 63.7%; in the test on NCI-H522 lung, 55.7%. Moreover, the growth in the test on A549/ATCC NSCLC is 81.3%; in the test on COLO 205 colon, 39.5%; in the test with DU-145 prostate it was 47.4%.

With `CN(CC(=O)N(Cc1ccc(C2CCCCC2)cc1)c1ccc(C(=O)O)cc1)S(=O)(=O)c1c(F)c(F)c(F)c(F)c1F`, the growth in the test on NCI-H23 lung was -19.9% (active); in the test on NCI-H226 lung, 97.4%; in the test with NCI-H322M lung, 86.4%; in the test with HOP-62 NSCLC, 60.6%; in the test on NCI-H460 lung, 96%; with NCI-H522 lung, 44.7%. The growth in the test with A549/ATCC NSCLC is 100%; in the test on COLO 205 colon it was 12.9%; with DU-145 prostate, -18% (active).

`CC/C(=C\c1ccc(N(C)C)cc1)c1nc2ccccc2c(=O)[nH]1`: the growth in the test on NCI-H23 lung is 121%; in the test with NCI-H226 lung, 110%; in the test on NCI-H322M lung, 104%; with HOP-62 NSCLC, 108%; in the test on NCI-H460 lung it was 102%; in the test on NCI-H522 lung, 103%. Also, the growth in the test on A549/ATCC NSCLC was 98%; in the test on 786-0 renal, 94.6%; in the test on DU-145 prostate, 105%.
